Experimental data: the supplement of paper PMC11732987, “Enantioselective OTUD7B fragment discovery through chemoproteomics screening and high-throughput optimisation” (Communications Chemistry, 2025)

Tests used:
Assay in all cases: log2 ratio of Biotin-Ahx-Ub-VS probe labelling (fragment/DMSO); higher = less target engagement (more negative = stronger competition), active = hit call of the paper (q ≤ 0.05, log2 ratio ≤ -1)
Details in all cases: compound concentration: 200 uM; treatment time: 3 h
USP19 = target: T1, USP19 (UniProt O94966)
T1 sequence (whole entry): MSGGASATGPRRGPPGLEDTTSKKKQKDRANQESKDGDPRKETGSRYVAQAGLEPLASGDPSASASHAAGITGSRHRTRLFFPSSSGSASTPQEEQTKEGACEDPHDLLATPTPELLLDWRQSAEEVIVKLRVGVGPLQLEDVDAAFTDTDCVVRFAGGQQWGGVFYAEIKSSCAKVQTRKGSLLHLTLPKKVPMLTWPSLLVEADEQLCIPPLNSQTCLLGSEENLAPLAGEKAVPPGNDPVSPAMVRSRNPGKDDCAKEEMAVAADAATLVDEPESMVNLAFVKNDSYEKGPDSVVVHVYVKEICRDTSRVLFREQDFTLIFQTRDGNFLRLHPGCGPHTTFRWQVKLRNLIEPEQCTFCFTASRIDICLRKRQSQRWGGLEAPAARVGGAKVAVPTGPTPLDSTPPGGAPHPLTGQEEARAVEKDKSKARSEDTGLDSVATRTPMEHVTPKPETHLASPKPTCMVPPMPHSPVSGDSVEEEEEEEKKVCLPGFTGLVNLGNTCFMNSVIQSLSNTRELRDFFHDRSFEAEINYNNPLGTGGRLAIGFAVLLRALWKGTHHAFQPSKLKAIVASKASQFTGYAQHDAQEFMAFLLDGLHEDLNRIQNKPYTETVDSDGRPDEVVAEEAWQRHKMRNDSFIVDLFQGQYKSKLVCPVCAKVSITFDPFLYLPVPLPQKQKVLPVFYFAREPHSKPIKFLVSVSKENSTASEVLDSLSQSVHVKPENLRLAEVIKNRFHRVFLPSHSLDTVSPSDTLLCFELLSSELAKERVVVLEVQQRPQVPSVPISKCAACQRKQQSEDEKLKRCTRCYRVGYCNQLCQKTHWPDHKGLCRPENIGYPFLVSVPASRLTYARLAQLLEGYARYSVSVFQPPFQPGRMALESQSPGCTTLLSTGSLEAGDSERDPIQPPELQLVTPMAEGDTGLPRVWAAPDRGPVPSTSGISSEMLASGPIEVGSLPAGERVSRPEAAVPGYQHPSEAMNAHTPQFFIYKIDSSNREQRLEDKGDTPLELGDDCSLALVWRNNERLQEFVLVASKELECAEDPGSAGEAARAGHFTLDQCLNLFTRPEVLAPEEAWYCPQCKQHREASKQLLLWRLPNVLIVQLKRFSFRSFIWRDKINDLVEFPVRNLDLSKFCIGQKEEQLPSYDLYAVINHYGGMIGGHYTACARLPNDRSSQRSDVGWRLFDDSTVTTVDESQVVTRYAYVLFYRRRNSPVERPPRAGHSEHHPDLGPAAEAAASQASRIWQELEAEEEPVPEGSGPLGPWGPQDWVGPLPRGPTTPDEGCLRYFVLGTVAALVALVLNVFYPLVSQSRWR
Summary of the method: (§1)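 HEK293T lysate, 495 µg per sample in Tris/CHAPS/IGEPAL buffer with protease inhibitors, was treated in triplicate with fragment at 200 µM or vehicle for 3 h and then with Biotin-Ahx-Ub-VS at 0.5 µM final for 1 h. Labelled DUBs were NeutrAvidin-enriched, digested with LysC and trypsin, and run by diaPASEF LC-MS/MS. Spectronaut label-free quantities were global-median-normalised, and values are average log2 fragment/vehicle ratios by unpaired t-test on proteins with ≥2 unique peptides.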

USP22 = target: T2, USP22 (UniProt Q9UPT9)
T2 sequence (whole entry): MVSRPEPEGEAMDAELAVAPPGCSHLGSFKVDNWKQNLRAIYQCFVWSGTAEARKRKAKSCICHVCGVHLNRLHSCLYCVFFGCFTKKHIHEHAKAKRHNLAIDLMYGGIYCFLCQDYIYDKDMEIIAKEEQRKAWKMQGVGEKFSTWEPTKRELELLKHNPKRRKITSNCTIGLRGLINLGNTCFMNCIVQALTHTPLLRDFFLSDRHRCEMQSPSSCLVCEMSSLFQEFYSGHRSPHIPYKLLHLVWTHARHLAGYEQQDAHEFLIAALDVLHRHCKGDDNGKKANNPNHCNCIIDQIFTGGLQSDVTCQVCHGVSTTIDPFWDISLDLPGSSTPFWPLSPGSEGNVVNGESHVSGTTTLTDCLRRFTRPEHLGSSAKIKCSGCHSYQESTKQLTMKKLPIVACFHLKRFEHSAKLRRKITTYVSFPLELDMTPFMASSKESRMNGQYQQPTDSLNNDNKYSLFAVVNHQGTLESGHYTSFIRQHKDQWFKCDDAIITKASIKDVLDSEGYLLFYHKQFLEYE
Summary of the method: as §1

USP24 = USP24 (UniProt Q9UPU5)
Summary of the method: as §1

USP25 = target: T3, USP25 (UniProt Q9UHP3)
T3 sequence (whole entry): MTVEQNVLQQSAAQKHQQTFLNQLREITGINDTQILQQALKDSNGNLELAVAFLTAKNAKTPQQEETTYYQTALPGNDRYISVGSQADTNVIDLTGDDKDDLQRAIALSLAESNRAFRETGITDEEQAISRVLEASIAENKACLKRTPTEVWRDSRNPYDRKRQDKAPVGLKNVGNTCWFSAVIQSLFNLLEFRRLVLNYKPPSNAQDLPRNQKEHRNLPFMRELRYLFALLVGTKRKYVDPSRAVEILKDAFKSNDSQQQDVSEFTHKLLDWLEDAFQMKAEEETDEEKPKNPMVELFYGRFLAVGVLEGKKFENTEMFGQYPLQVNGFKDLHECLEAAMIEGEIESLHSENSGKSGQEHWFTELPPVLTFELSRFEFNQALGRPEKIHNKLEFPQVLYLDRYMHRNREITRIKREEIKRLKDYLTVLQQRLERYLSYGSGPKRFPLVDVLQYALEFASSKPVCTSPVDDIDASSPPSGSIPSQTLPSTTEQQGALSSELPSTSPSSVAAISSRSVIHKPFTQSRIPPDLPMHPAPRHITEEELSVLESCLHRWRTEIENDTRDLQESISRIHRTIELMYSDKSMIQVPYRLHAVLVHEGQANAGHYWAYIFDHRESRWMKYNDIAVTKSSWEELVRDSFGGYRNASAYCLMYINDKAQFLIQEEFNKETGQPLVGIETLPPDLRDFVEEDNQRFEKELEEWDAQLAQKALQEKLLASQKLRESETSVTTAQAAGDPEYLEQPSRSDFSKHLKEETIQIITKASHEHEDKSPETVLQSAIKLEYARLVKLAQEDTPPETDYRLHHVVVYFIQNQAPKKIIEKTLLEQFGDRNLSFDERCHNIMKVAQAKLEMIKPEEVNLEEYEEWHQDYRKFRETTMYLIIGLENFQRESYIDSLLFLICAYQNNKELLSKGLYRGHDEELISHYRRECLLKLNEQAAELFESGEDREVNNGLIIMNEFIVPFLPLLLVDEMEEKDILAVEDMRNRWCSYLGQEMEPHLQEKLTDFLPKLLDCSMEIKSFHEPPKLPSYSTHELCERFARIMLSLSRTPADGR
Summary of the method: as §1

USP28 = target: T4, USP28 (UniProt Q96RU2)
T4 sequence (whole entry): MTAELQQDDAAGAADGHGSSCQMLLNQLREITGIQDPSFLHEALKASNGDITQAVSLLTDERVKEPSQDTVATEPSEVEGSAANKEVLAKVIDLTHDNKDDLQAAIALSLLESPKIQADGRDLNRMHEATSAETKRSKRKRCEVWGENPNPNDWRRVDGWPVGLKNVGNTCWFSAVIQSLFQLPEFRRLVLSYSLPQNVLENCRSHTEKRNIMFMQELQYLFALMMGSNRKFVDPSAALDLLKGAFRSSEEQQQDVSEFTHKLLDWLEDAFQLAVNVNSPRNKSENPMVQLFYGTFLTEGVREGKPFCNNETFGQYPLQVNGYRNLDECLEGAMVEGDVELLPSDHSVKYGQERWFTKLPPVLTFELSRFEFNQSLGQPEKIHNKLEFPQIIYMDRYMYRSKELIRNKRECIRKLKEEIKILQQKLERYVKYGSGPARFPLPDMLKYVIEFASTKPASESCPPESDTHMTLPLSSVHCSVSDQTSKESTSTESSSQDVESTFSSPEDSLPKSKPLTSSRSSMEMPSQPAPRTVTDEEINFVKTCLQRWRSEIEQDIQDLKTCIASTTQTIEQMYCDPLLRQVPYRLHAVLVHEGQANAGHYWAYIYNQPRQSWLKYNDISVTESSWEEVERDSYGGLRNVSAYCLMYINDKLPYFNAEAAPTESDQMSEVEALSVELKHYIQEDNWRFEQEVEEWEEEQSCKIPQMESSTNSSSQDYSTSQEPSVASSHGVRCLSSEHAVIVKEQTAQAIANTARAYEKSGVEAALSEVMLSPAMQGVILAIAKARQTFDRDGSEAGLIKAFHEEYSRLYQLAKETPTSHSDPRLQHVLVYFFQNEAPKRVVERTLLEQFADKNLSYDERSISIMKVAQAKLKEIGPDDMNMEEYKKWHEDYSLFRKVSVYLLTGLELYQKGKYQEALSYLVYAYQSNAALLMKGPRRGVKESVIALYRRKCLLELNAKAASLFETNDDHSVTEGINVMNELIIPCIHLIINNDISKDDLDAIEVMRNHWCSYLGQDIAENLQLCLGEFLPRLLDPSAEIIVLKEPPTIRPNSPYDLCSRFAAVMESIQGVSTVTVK
Summary of the method: as §1

Measured: log2 ratio of Biotin-Ahx-Ub-VS probe labelling

USP24, sequence (Q9UPU5 whole entry): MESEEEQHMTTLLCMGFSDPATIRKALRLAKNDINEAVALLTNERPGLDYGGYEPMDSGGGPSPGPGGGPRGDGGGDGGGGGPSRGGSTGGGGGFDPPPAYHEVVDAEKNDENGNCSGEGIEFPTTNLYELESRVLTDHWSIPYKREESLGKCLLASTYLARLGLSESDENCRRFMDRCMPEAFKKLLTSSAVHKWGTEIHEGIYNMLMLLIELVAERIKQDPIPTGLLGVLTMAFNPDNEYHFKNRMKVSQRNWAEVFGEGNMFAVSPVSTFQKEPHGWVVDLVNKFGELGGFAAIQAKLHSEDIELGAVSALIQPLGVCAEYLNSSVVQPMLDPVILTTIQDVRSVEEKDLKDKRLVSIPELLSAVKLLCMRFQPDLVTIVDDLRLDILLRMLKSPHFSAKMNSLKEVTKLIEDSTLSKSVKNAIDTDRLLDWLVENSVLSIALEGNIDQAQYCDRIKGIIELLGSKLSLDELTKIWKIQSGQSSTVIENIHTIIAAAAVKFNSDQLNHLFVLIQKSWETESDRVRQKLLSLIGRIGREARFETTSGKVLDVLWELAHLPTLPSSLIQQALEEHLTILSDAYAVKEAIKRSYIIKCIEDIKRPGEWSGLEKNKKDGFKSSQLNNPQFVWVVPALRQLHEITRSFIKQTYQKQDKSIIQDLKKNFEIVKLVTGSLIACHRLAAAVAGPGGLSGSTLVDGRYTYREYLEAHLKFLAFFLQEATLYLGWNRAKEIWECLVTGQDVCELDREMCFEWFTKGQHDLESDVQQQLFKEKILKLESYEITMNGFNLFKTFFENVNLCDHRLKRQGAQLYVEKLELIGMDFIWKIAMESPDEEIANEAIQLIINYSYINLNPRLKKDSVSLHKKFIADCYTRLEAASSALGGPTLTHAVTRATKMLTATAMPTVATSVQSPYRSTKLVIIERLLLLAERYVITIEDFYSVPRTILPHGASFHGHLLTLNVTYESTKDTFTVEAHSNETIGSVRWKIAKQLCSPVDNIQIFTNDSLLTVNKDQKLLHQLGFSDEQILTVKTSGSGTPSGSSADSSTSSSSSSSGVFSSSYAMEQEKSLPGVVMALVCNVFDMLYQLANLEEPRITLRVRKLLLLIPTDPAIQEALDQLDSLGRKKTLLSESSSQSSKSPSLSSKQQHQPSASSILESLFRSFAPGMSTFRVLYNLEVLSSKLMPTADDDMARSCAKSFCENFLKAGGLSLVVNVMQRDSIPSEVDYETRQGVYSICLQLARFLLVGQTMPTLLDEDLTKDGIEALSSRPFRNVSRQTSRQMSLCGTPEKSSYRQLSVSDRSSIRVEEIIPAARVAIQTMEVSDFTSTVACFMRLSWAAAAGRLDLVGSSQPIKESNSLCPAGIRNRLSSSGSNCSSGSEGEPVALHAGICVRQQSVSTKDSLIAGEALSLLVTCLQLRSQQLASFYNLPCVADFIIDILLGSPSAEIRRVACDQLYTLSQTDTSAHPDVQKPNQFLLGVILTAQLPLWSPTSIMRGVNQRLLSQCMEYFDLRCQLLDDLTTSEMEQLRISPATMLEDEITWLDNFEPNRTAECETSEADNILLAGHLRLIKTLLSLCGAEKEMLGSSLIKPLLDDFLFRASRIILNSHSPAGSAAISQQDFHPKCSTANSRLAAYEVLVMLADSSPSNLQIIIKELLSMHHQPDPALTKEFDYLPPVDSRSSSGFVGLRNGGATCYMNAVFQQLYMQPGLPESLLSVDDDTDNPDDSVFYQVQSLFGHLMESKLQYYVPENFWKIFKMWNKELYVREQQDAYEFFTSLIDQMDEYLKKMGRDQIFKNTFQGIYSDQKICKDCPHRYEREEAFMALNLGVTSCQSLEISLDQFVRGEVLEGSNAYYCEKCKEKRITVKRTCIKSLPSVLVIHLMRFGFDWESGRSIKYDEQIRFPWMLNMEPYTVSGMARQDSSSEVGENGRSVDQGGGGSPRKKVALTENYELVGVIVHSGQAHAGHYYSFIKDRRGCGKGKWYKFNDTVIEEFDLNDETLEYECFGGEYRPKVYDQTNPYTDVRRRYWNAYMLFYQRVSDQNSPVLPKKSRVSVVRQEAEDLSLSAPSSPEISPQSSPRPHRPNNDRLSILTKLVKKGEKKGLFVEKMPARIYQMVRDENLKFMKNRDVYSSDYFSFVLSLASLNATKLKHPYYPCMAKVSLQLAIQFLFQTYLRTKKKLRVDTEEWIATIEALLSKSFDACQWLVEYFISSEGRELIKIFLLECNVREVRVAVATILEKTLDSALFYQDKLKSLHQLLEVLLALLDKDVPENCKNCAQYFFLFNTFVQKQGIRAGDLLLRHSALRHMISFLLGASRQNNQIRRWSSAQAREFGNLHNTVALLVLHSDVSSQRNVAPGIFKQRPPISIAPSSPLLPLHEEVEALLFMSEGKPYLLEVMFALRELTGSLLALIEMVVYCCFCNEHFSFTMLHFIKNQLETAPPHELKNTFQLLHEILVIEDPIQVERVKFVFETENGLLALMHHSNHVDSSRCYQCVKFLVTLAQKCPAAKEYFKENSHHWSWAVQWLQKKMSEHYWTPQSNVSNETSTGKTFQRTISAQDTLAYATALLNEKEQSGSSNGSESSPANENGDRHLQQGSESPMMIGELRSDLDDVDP

CC(NC(=O)CCl)c1cccc(Cl)c1 (stereo not given)
inactive: USP19 -0.35 | USP22 -0.146 | USP24 -0.342 | USP25 -0.639 | USP28 -0.845
